High-throughput results from PubChem.
PTHR1 agonist – qHTS for PTHR1 Agonists: Primary Screen. HEK293 GP2 PTHR1 cells, GloSensor cAMP luminescence, 1 h. Potency, µM (highest dose often 115 µM), for the others: top-dose activation, usual class: activators. hit rate 0.075% among 410,000. AID 743266, 2014; also: nearly all actives have a fitted effect of over 55% in size
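HEK-293-derived GP2 cells expressing PTHR1 and a GloSensor cAMP reporter, 3,000/well, plated overnight, given luciferin plus IBMX (each 0.5 mM as added) for 1 h at 37 °C, then compound for 1 h at 37 °C. Luminescence was read after 15 min at room temperature.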
GLP1R inv ag – qHTS of GLP-1 Receptor Inverse Agonists (Inhibition Mode); Glucagon-like peptide 1 receptor (Homo sapiens), P43220; HEK293 GLP-1R CRE-luciferase, luminescence, 24 h; GLP-1R form is constitutively active; Potency, µM (series often up to 38.3 µM), without a hit: top-dose activity change, negative = inhibition, most hits filed as inhibitors; hit rate 1.6% among 410,000; also: % is scaled to controls: 0 for no effect and ±100 for the full control effect; nearly all actives have a fitted effect of over 55% in size
Target sequence (P43220 whole entry, looked up): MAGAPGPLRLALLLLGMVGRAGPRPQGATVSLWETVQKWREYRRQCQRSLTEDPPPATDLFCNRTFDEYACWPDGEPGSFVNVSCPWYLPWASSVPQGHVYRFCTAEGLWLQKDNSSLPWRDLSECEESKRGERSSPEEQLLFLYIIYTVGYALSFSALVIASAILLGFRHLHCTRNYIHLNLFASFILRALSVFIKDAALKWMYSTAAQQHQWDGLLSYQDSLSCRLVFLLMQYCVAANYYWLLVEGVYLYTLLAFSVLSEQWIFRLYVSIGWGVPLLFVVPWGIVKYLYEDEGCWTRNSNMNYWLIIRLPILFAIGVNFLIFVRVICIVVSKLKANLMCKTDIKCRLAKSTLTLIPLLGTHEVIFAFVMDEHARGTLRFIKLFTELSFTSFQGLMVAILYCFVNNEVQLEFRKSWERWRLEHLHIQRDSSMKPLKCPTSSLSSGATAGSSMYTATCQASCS
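Inverse agonism was detected as reduced cAMP-driven luciferase luminescence after 24 h compound treatment. The cells were HEK293 clones expressing constitutively active human GLP-1R with the reporter. Reporter-only and GPR119 cell lines served as counterscreen controls.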
GLP1R ag – qHTS of GLP-1 Receptor Agonists. Glucagon-like peptide 1 receptor (Homo sapiens), P43220. HEK293 GLP-1R CRE-luciferase, luminescence, 4-6 h; cells express a hypersensitive GLP-1R form. Potency, µM (highest dose often 45.6 µM), without a hit: top-dose activation, most hits filed as activators. hit rate 0.007% among 380,000. AID 624172, 2012; also: % of control where 0% means no effect
GLP1R cytotox – qHTS of GLP-1 Receptor Inverse Agonists: Cytotox Screen. HEK293 cAMP-luciferase reporter cells, luminescence, 24 h. Potency, µM (series often up to 38.3 µM), inactives show top-dose activity change, negative = inhibition, actives largely listed as inhibitors. hit rate 0.13% among 410,000. AID 624418, 2012;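 also: loss of luciferase light is scored as toxicity; % is scaled to controls: 0 for no effect and ±100 for the full control effect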
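Quantitative HTS format, 1536 wells, 200 cells/uL seeded. Compounds: 23 nL, 24 h, 37 °C. Detection: luciferase reagent, luminescence at 12 min RT; decreased signal taken as cytotoxic.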
* hit, by the source's call; i = inactive; ? = inconclusive; nt = not tested or not shown; [ ] = remark or other dose. A selection: hits, their analogues and other compounds. The true share with any hit is near 1.7%. Calls follow the shape of the dose curve; as a rule, active = well fitted curve in the direction sought with a large enough effect; inconclusive = small, poorly fitted or top-dose-only effect, or another doubt; inactive = no such curve, though single readings can be large; an effect the other way counts as inactive or inconclusive. Potency is read from the fitted curve at half-maximal effect.

SMILES | PTHR1 agonist | GLP1R inv ag | GLP1R ag | GLP1R cytotox
COc1ccc(OC)c(Nc2c3ccccc3nc3ccccc23)c1 | i | 11.2µM* | 4.9% | -1.1%
O=C(Cn1cc2c(n1)CCCC2)Nc1cc(C(F)(F)F)ccc1Cl | -19.2% | -8.4% | nt | 4.4%
CNC(=O)C1CCC(Cn2c(=O)c3sccc3n(CC(=O)NCc3ccc(C)cc3)c2=O)CC1 (stereo unspecified) | 14.0% | 7.9% | nt | 2.0%
C[C@@H]1CN([C@@H](C)CO)C(=O)c2cc(NC(=O)C3CC3)ccc2O[C@@H]1CN(C)Cc1ccc(Cl)c(Cl)c1 | i | 11.2µM* | -1.3% | -23.5%
Cc1cc(N2CCN(C(c3ccccc3)c3ccccc3)CC2)n2ncnc2n1 | -11.3% | 11.2µM* | 20.9% | -9.8%
CO/N=C1\C[C@]2(C[C@@H]3C[C@H](C/C=C(/C)C[C@@H](C)/C=C\C=C4\CO[C@@H]5[C@@H](O)C(C)=C[C@@H](C(=O)O3)[C@]45O)O2)O[C@@H](/C(C)=C/C(C)C)[C@H]1C | nt | nt | -4.9% | nt
COc1ccc(Cc2c(-c3cccc(Cl)c3)nc3cc(C)c(Br)c(C)n23)c(C)c1 | -42.9% | 8.91µM* | -0.8% | 0.3%
Nc1nonc1-c1nc2ccccc2n1CC(=O)N/N=C\c1ccc(-c2ccc(Cl)cc2)o1 | i | 10µM* | 1.2% | 8.1%
CCn1cc(C(=O)NCCOC)c(=O)c2cc(S(=O)(=O)N3CCOCC3)ccc21 | -56.9% | 10.2% | -0.3% | -7.2%
Cc1cccc(Cn2c(C(=O)OC(C)C)cc3c2ccn3C)c1 | -8.9%[57.5 µM] | 5.01µM* | 0.5% | 3.2%
Cc1onc(-c2ccccc2Cl)c1C(=O)N1CCN(c2cccc(Cl)c2)CC1 | -27.7% | 1µM* | 3.1% | -13.5%
CN(C(=O)CSc1nc(-c2ccccc2)no1)c1ccc(F)cc1 | -4.7% | -1.6% | nt | 0.8%
Cc1ccc(NC(=O)Cc2coc3ccc(C(C)C)cc23)cc1Cl | -82.1% | ? | nt | -9.7%
Cc1ccc(N2CCN(C(=O)c3ccccc3Br)CC2)c(C)c1 | i | 10µM* | -20.9% | 5.3%
Cc1ccc(CN2CCC(C(=O)Nc3cccc(-c4cccc(F)c4)c3)CC2)o1 | i | ? | 4.8% | -22.4%
CC(NC(=O)Nc1ccccc1C(F)(F)F)c1c(-n2cccc2)sc2c1CCCC2 (stereo unspecified) | -12.4% | ? | nt | 6.6%
CCOC(=O)c1cc2c(ccn2C)n1Cc1ccc(Cl)cc1 | -7.1% | ? | 0.9% | -0.2%
Cc1cc(C(F)(F)F)n2nc(-c3ccc(Br)cc3)cc2n1 | i | 6.8% | nt | 20.1%
Cc1ccc(NC(=O)CN2C(=O)NC3(CCCCCC3)C2=O)cc1Cl | -13.2% | ? | 0.1% | ?
CCOc1ccc(NC(=O)CSc2nc(=O)[nH]c3c2CCC3)cc1 | -25.6% | 9.8% | nt | 2.7%
COc1ccc(Cn2c(=O)c3cccnc3n(Cc3cccc(F)c3)c2=O)cc1 | -15.0% | -8.6% | nt | 6.1%
Cn1cc(CNCc2cn(C)nc2-c2ccc(C3CCCCC3)cc2)cn1 | -6.5% | 7.94µM* | 19.1% | -0.5%
CCCCN(CCCC)C(=O)c1cc2c(=O)n3ccccc3nc2s1 | i | 6.0% | nt | 33.1%
CC(=O)/C=C/n1c(=S)oc2ccccc21 | -29.7% | ? | -1.6% | 11.2µM*
COc1cccc(NC(=O)c2cccc(S(=O)(=O)N3CCN(Cc4ccccc4)CC3)c2)c1 | -53.0% | 6.31µM* | 5.9% | 3.2%
SMILES | PTHR1 agonist | GLP1R inv ag | GLP1R ag | GLP1R cytotox
Cc1cc(/C=C2\SC(=S)N(Cc3ccco3)C2=O)c(C)n1-c1ccccc1 | i | 2.24µM* | -7.6% | 3.7%
Cc1ccccc1C(=O)NC(=S)N(C)C1CCCCC1 | -20.3% | ? | -1.5% | ?
O=S(=O)(NCCc1csc(-c2ccc(F)cc2)n1)c1ccc(Cl)cc1 | -85.2% | 11.2µM* | nt | -4.5%
CCOC(=O)C1(CCOc2ccccc2)CCN(Cc2ccc(OCC)c(CO)c2)CC1 | -40.9% | 11.2µM* | -1.4% | 0.0%
Cc1cccc(/C=C2/Sc3ccc(C(=O)NCCN4CCCC4)cc3NC2=O)c1 | -1.1% | ? | 11.3% | ?
COc1cccc(CN2CCN(CCc3ccccc3)C(CCO)C2)c1OC (stereo unspecified) | i | -7.6% | 2.2% | 3.3%
CC(=O)n1cc(N(C(=O)CCl)c2ccc(C)cc2)c2ccccc21 | -37.4% | 4.47µM* | -0.7% | ?
O=C(NCC(c1cccs1)N1CCc2ccccc21)c1ccccc1 (stereo unspecified) | -2.3% | 7.08µM* | -1.6% | ?
Cc1ccn2c(NC3CCCCC3)c(-c3cccc(-c4cccc(Cl)c4)c3)nc2c1 | i | 3.98µM* | -3.6% | ?
COc1ccc(CC(=O)NCCc2csc(-c3ccc(C(F)(F)F)cc3)n2)cc1 | -21.4% | -1.3% | -7.6% | -1.1%
CC1CCN(C(=S)c2cn(Cc3ccccc3F)c3ccccc23)CC1 | -14.6% | 10µM* | -0.9% | -23.2%
Brc1ccc(/C=N/Nc2ccccc2)cc1 | ? | 4.47µM* | 0.9% | 0.0%
O=C(C1CC1)N1CCc2cc(Br)cc(S(=O)(=O)Nc3ccc(F)c(F)c3)c21 | -45.6% | 22.4µM* | -5.6% | ?
O=C1Nc2ccc([N+](=O)[O-])cc2OC1CCN1CCOCC1 (stereo unspecified) | i | -37.2% | -1.6% | -20.7%
Cc1ccc(C2CCN(C(=O)Nc3ccc(C)c(C)c3)C2)cc1 (stereo unspecified) | -19.5% | 11.0% | nt | 2.7%
Oc1c(N=Nc2ccccn2)ccc2ccccc12 | -32.0% | ? | -17.4% | 5.01µM*
COc1ccccc1NC(=O)Cn1c(=O)n(-c2ccc(C)cc2)c(=O)c2ccc(C(=O)NCc3ccco3)cc21 | -34.0% | -2.2% | -0.5% | 0.3%
Cc1ccccc1-c1nc(C(=O)NCC2CCCO2)cc2c1[nH]c1ccccc12 (stereo unspecified) | -53.4% | 10µM* | ? | -18.7%
O=C(Nc1ccccc1N1CCCCC1)c1ccco1 | -54.2%[57.5 µM] | 11.2µM* | -0.2% | -12.6%
COc1cccc(CNC(=O)Cn2ncn3nc(-c4cccs4)cc3c2=O)c1 | -35.8% | 0.3% | nt | 4.8%
CC(=O)c1ccc(NC(=O)CC2Oc3ccc(C)cc3NC2=O)cc1 (stereo unspecified) | i | 7.9% | nt | 5.9%
Cc1cccc(N2C(=O)CSC23C(=O)N(CC(=O)NCc2ccccc2Cl)c2ccccc23)c1 (stereo unspecified) | -13.6% | 10µM* | 1.6% | 2.3%
Cc1ccc(N2CCN(C(=O)c3c(C)oc4ncn(CC(C)C)c(=O)c34)CC2)c(C)c1 | -9.4% | -20.6% | nt | -7.8%
